Our source for the growth values is PubChem BioAssay (NCI).

Compounds without any hit were thinned out: in the full panel of roughly 83,000, 20% have a hit.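 96-well plates, one dose, 48 hours. Percent growth reported; active if below 10.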 Calls of active or inactive are those of the source.

The experiment concerns MDA-MB-468 breast. The experiment can be described thus: NCI-60 one-dose screen, 48 h (100 = growth as untreated, 0 = no growth, -100 = all killed). The note with it: 10 µM unless noted.
Regarding `CCOC(=O)C(CCCCC(NC(C)=O)(C(=O)OCC)C(=O)OCC)(NC(C)=O)C(=O)OCC`, the growth is 107% (inactive).
With `C#Cc1ccc(-n2c(/C=C/c3ccc4ccccc4n3)nc3ncccc3c2=O)cc1`, the growth is -68.1% (active).
The value for `O=C(/C=C/c1ccccn1)c1ccccc1` was 21.3% (inactive); that for `CC1CN(C2CCCCC2)C(=O)NC1=O` (stereo unspecified) was 108% (inactive); that for `Cc1ccc(-c2cc(-c3ccccc3C)[nH]c(=O)c2C#N)s1` was 99.3% (inactive).
With `Cc1ccc(C2C=C(c3ccc(Cl)cc3)N=C3SC=CN32)c(Br)c1` (stereo unspecified) the figure was 69.7% (inactive); with `Cc1cc(=O)oc2cc(OC(=O)N3CCN(C)CC3)ccc12`, 107% (inactive); with `O=[N+]([O-])c1cccc(C2CC(c3ccccc3)=Nc3ccccc3S2)c1` (stereo unspecified), 86.4% (inactive).
Take `Nc1c(C(=O)Nc2cccc3ccncc23)sc2nc3c(cc12)C(=O)CCC3`: the growth is -12.6% (active).
With `O=C(/C=C/c1ccc(F)cc1)N1CCN(C(=O)/C=C/c2ccc(C(F)(F)F)cc2)CC1` the figure was 117% (inactive); with `c1cncc(CNc2ccccc2-c2nnc(Nc3ccc4c(c3)OCO4)o2)c1`, -1.51% (active).
